This is part of a sample that, as a whole, favours compounds with a hit. Of some 83,000 tested, about 20% had one in any assay.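 96-well plates, one dose, 48 hours. Percent growth reported; active if below 10.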 Unmarked numbers belong to inactive results. The source made the active and inactive calls.
What was measured:
Test in all cases: NCI-60 one-dose screen, 48 h (100 = growth as untreated, 0 = no growth, -100 = all killed)
Details in all cases: 10 µM unless noted
NCI-H23 lung = system: NCI-H23 lung
NCI-H226 lung = system: NCI-H226 lung
NCI-H322M lung = system: NCI-H322M lung
HOP-62 NSCLC = system: HOP-62 NSCLC
NCI-H460 lung = system: NCI-H460 lung
HOP-92 NSCLC = system: HOP-92 NSCLC
NCI-H522 lung = system: NCI-H522 lung
A549/ATCC NSCLC = system: A549/ATCC NSCLC
786-0 renal = system: 786-0 renal
COLO 205 colon = system: COLO 205 colon
DU-145 prostate = system: DU-145 prostate
K-562 leukemia = system: K-562 leukemia
MALME-3M melanoma = system: MALME-3M melanoma
MDA-MB-231 breast = system: MDA-MB-231 breast
RXF 393 renal = system: RXF 393 renal
SF-268 CNS = system: SF-268 CNS
SF-295 CNS = system: SF-295 CNS
SF-539 CNS = system: SF-539 CNS
UACC-257 melanoma = system: UACC-257 melanoma
M14 melanoma = system: M14 melanoma

Structure (SMILES)	growth (NCI-H23 lung) [%]	growth (NCI-H226 lung) [%]	growth (NCI-H322M lung) [%]	growth (HOP-62 NSCLC) [%]	growth (NCI-H460 lung)	growth (HOP-92 NSCLC)	growth (NCI-H522 lung)	growth (A549/ATCC NSCLC) [%]	growth (786-0 renal)	growth (COLO 205 colon)	growth (DU-145 prostate)	growth (K-562 leukemia)	growth (MALME-3M melanoma) [%]	growth (MDA-MB-231 breast)	growth (RXF 393 renal)	growth (SF-268 CNS) [%]	growth (SF-295 CNS)	growth (SF-539 CNS)	growth (UACC-257 melanoma) [%]	growth (M14 melanoma)
CN1CCN(c2ccc(-c3cc4c(Nc5ccc(F)c(Cl)c5)ncnn4c3)cn2)CC1	102	97.7	74.7	106	16.1%	107%	98.6%	85.2	100%	105%	58.1%	11.7%	50.3	77.3%	101%	98.7	103%	68%	105	
CCOC(=O)Nc1ccc(C(=O)/C=C/c2ccccc2)cc1	95	79.2	100	90.2	91.3%	70.2%	106%	54.4	87.1%	127%	86.4%	24.2%	103	95.9%	36.8%	93.8	106%	67.9%	115	
c1ccc2c(c1)Nc1ccncc1S2	99.5	84	114	98.2	100%	97.9%	92.5%	100	109%	130%	118%	112%	111	87.8%	4.28% (active)	99.3	101%	84.4%	108	
COc1ccc(C2CC(c3ccc(Nc4nc(Nc5ccc(F)cc5)nc(Nc5ccc(Cl)cc5)n4)cc3)=NN2C(C)=O)cc1 (stereo not given)	91.8	97.7	123	110	102%	82.8%	58.1%	90.2	98.9%	96.1%	122%	114%	88.1	90.9%	86.6%	131	103%	101%	98.5	
O=C(CSc1nc2ccccc2[nH]1)Nc1cccc(Cl)c1	98.4	101	96.3	94.9	103%	90.6%	89%	111	101%	108%	101%	100%	97.2	76.5%	114%	97.1	104%	103%	117	
CCc1ccc2nc(NC(=O)Cc3csc(NC(=O)c4ccco4)n3)sc2c1	85.1	72.6	81.5	86.3	79%	-17.9% (active)	60.4%	91.3	71.6%	107%	67%	64.5%	59.6	67.9%	73.1%	43.3	77.6%	34.8%	101	96.7%
CCOC(=O)c1sc2ncc(-c3ccc(C)cc3)n2c1C	83	78.2	92.6	87.9	101%	83.9%	86.2%	97.3	106%	99.7%	97.5%	79.4%	84.2	85.6%	107%	106	96.7%	93.8%	98.3	87.1%
Cc1cc2nc3cc(C)c(N)cc3[n+](-c3ccccc3)c2cc1N	39.8	71.2	93.8	52.7	65.6%	41.5%	38.4%	75.1	58.6%	61.1%	72.9%	32.4%	48.7	90.3%	91.7%	24	34.5%	50.5%	32.6	89.5%
COc1ccc(CNC(=O)[C@H](O)[C@@H](N)Cc2ccccc2)cc1	99.9	98.8	105	119	106%	72.8%	95.6%	108	97.9%	114%	113%	98.4%	108	100%	107%	92.7	97.9%	97.2%	108	105%
COc1cc(C(=O)N/N=C/c2cc3cc(OCc4ccccc4)ccc3nc2OC)cc(OC)c1OC	90.2	78.4	98	83	78.7%	66.7%	70.2%	82.2	85.5%	102%	102%	74.6%	110	94.7%	79.6%	79.7	98.4%	85.8%	79.2	83.4%
Cc1ccc2c(-c3cc(-c4ccccc4)nc(N)c3C#N)cc(=O)oc2c1	102	95.9	96.6	88.3	101%	92.3%	68.1%	92	92.2%	108%	107%	108%	94.8	101%	110%	99.1	109%	94.7%	101	108%
O=C1NC(=O)C(c2ccccc2)(c2ccccc2)N1Cc1cn(-c2c3ccccc3nc3ccccc23)nn1	85.5	99.5	92.9	87.5	74.1%	67.3%	15.9%	78.2	87.3%	107%	91.2%	39.2%	104	73.1%	85.6%	89.3	99%	98.5%	89.1	96.2%
CCOC(=O)Nc1ccc(-c2nc(-c3cccc(OCCN4CCOCC4)c3)c(-c3ccnc(Br)c3)[nH]2)cc1	47.3	56.3	58	50.8	54.1%	54.1%	52%	54.2	-5.12% (active)	48.2%	67.2%	1.64% (active)	40.3	46.2%	-25.9% (active)	62.3	-53.9% (active)	23.4%	60	57.4%
O=S(=O)(NCCCNc1cc(-c2c(-c3cccc(O)c3)nc3sccn23)ccn1)c1cccc2ccccc12	39.8	41.1	78.8	67.2	39.7%	97.3%	51.2%	58.9	51.2%	35.5%	42.4%	21.3%	48.4	72.2%	41.1%	41.5	34.3%	72.2%	61.2	45.4%
O=c1c2cc(F)ccc2sc2c(N3CCNCC3)nc3ccc(F)cc3c12	61.3	83.8	55.4	57.5	-88.4% (active)	7.38% (active)	8.28% (active)	13.2	60.5%	-51.9% (active)	-84.7% (active)	-37.8% (active)	82.6	-76.4% (active)	50.9%	48.3	77.8%	-89.4% (active)	96.3	-62% (active)
CCOC(=O)c1nc(Nc2ccc(C(C)=O)cc2)sc1C	94.1	98.8	96.2	105	105%	108%	87.2%	94.3	96.5%	106%	107%	99.1%	106	104%	109%	102	92%	97.2%	102	104%

— PubChem BioAssay (NCI)
